# Results: PubChem BioAssay (Tox21)
# Inconclusive results are not listed. Entries that show only a call come without a potency. Active and inactive are the calls of the source. Unless noted, calls follow the shape of the dose curve; as a rule, active = well fitted curve in the direction sought with a large enough effect in the repeat runs; inconclusive = weak or mixed curves; inactive = no such curve, though single readings can be large; an effect the other way counts as inactive or inconclusive.
# Legend:
# [1] = qHTS assay to identify aromatase inhibitors - cell viability counter screen (AID 743084);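 also: cells stimulated with testosterone during compound exposure; nearly all actives have a fitted effect of over 55% in size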; also: potency is read from the fitted curve at half-maximal effect
# [2] = biological target: Aryl hydrocarbon receptor (Homo sapiens) (UniProt P35869); assay: qHTS assay to identify small molecule that activate the aryl hydrocarbon receptor (AhR) signaling pathway (AID 743085); also: nearly all actives have a fitted effect of over 15% in size; also: potency is read from the fitted curve at half-maximal effect;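 as to activation: HG2L7.5c1 human HepG2 liver cells with stably integrated DRE-driven firefly reporter; series mostly up to about 70 µM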
# Method in brief: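 Steps: seed HepG2-AhR-luc cells; allow 5 h at 37C; pin-transfer test compound or vehicle; incubate 24 h at 37C; add viability dye (30 min, 37C) and read fluorescence; add luciferase substrate (30 min, RT) and read luminescence.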
# [3] = biological target: Peroxisome proliferator-activated receptor gamma (Homo sapiens) (UniProt P37231); assay: qHTS assay to identify small molecule agonists of the peroxisome proliferator-activated receptor gamma (PPARg) signaling pathway (AID 743094; active = well fitted activation curve with a large enough effect in the signal ratio in the repeat runs, not every such curve was filed as active; the % refers to the signal ratio)
# Method in brief: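 Cells from the PPARg UAS-bla HEK293H line are plated and incubated 5 h at 37C. Compounds in DMSO are pinned in and left 17 h at 37C. LiveBLAzer B/G substrate is then added for 1 h at room temperature before fluorescence is measured.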
# [4] = biological target: Peroxisome proliferator-activated receptor gamma (Homo sapiens) (UniProt P37231); assay: qHTS assay to identify small molecule antagonists of the peroxisome proliferator-activated receptor gamma (PPARg) signaling pathway (AID 743191; calls by dose curve; also: series mostly up to about 63 µM; nearly all actives have a fitted effect of over 30% in size)
# Method in brief: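 GeneBLAzer PPARg UAS-bla HEK293H cells, 5 h post-plating, exposed to compounds 17 h at 37C. LiveBLAzer B/G FRET substrate added for 1 h at room temperature; beta-lactamase reporter read by fluorescence intensity.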
# [5] = qHTS assay to identify small molecule antagonists of the peroxisome proliferator-activated receptor gamma (PPARg) signaling pathway - cell viability counter screen (AID 743194); also: nearly all actives have a fitted effect of over 55% in size; also: potency is read from the fitted curve at half-maximal effect
# Method in brief: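 Cytotoxicity counter screen in PPARg-bla HEK293H cells, same wells as reporter assay. Compounds plus 50 nM rosiglitazone (final) for 17 h at 37 C, then viability read by CellTiter-Glo luminescence.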
# [6] = qHTS assay for small molecule agonists of the antioxidant response element (ARE) signaling pathway (AID 743202; active = well fitted activation curve with a large enough effect in the signal ratio in the repeat runs, not every such curve was filed as active; the % refers to the signal ratio; also: potency is read from the fitted curve at half-maximal effect)
# Method in brief: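 HepG2 ARE-bla cells; 16 h treatment at 37 C; FRET-based beta-lactamase fluorescence read after 2 h substrate incubation at room temperature.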
# [7] = qHTS assay for small molecule agonists of the antioxidant response element (ARE) signaling pathway - cell viability counter screen (AID 743203; calls by dose curve; also: nearly all actives have a fitted effect of over 55% in size)
# Method in brief: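 Cytotoxicity was tested in parallel with the ARE reporter screen. ARE-bla HepG2 cells were exposed to compounds for 16 hrs, and viability was taken from CellTiter-Glo luminescence.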
# [8] = qHTS assay for small molecule activators of the heat shock response signaling pathway - cell viability counter screen (AID 743209); also: nearly all actives have a fitted effect of over 50% in size; also: potency is read from the fitted curve at half-maximal effect
# Method in brief: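 Cytotoxicity counter screen run in parallel with the HSE beta-lactamase reporter, using the same wells. HeLa HSE-bla cells received compound for 5 h at 37 C; ATP-based CellTiter-Glo luminescence was measured after 30 min at room temperature.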
# [9] = qHTS assay to identify small molecule agonists of the peroxisome proliferator-activated receptor delta (PPARd) signaling pathway - cell viability counter screen (AID 743211); also: nearly all actives have a fitted effect of over 55% in size; also: potency is read from the fitted curve at half-maximal effect
# Method in brief: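 Viability of GeneBLAzer PPARd UAS-bla HEK293H cells was assessed after 17 h compound incubation at 37C, using CellTiter-Glo reagent added after the reporter read and luminescence recorded 30 min later.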
# [10] = biological target: Peroxisome proliferator-activated receptor delta (Homo sapiens) (UniProt Q03181); assay: qHTS assay to identify small molecule agonists of the peroxisome proliferator-activated receptor delta (PPARd) signaling pathway (AID 743212; calls by dose curve)
# Method in brief: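 Tox21 library screened in GeneBLAzer PPARd UAS-bla HEK293H cells. After compound treatment at 37 C, a FRET-based beta-lactamase substrate was applied for 2 h and fluorescence recorded.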
# [11] = qHTS assay to identify small molecule antagonists of the peroxisome proliferator-activated receptor delta (PPARd) signaling pathway - cell viability counter screen (AID 743213); also: nearly all actives have a fitted effect of over 50% in size; also: potency is read from the fitted curve at half-maximal effect
# Method in brief: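 PPARd-bla HEK293H cells were treated with compounds plus agonist L165041 (300 nM final) for 17 h at 37 C. Viability was then read in the same wells by CellTiter-Glo luminescence after 30 min at room temperature.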
# [12] = biological target: Peroxisome proliferator-activated receptor delta (Homo sapiens) (UniProt Q03181); assay: qHTS assay to identify small molecule antagonists of the peroxisome proliferator-activated receptor delta (PPARd) signaling pathway (AID 743215; active = well fitted inhibition curve with a large enough effect in the signal ratio in the repeat runs, not every such curve was filed as active; the % refers to the signal ratio;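 also: cells stimulated with agonist L165041 at 300 nM final during compound exposure; series mostly up to about 62 µM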)
# Method in brief: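 Cells: HEK293H with a UAS-driven beta-lactamase reporter responsive to PPARd. Compounds were co-added with L165041 (300 nM, final) and incubated 17 h at 37 C before a 2 h room-temperature FRET substrate step and fluorescence reading.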
# [13] = qHTS assay to identify small molecule agonists of the farnesoid-X-receptor (FXR) signaling pathway - cell viability counter screen (AID 743218); also: nearly all actives have a fitted effect of over 45% in size
# Method in brief: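 Cells were seeded, left 5 h at 37 C and 5% CO2, then dosed with compound in DMSO for 16 h. After the beta-lactamase FRET read, CellTiter-Glo was added and luminescence measured 30 min later.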
# [14] = qHTS assay to identify small molecule antagonists of the farnesoid-X-receptor (FXR) signaling pathway - cell viability counter screen (AID 743221; active = well fitted cell-killing curve with a large enough effect in the repeat runs, not every such curve was filed as active; also: nearly all actives have a fitted effect of over 50% in size; also: potency is read from the fitted curve at half-maximal effect)
# Method in brief: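 Quantitative HTS of the Tox21 10K library run in parallel with the beta-lactamase reporter read. HEK 293T cells carrying a UAS-driven bla reporter got compound and 50 uM CDCA (final) for 16 h; ATP-based luminescence followed.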
# [15] = biological target: Vitamin D3 receptor (Homo sapiens) (UniProt P11473); assay: qHTS assay to identify small molecule agonists of the vitamin D receptor (VDR) signaling pathway (AID 743222; calls by dose curve)
# Method in brief: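 Cells carrying a VDR-driven beta-lactamase reporter are seeded at 2,000 per well and rested 4 h. Compounds in DMSO are added for 16 h at 37C, and FRET substrate fluorescence is measured after 2 h at room temperature.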
# [16] = biological target: Vitamin D3 receptor (Homo sapiens) (UniProt P11473); assay: qHTS assay to identify small molecule antagonists of the vitamin D receptor (VDR) signaling pathway (AID 743223; active = well fitted inhibition curve with a large enough effect in the signal ratio in the repeat runs, not every such curve was filed as active; the % refers to the signal ratio)
# Method in brief: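 Fluorescence from LiveBLAzer B/G FRET substrate, read after 2 h at room temperature, reflects beta-lactamase reporter activity in VDR-bla cells treated 16 h at 37C with compounds and agonist 1alpha,25-dihydroxyvitamin D3 (3 nM final).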
# [17] = biological target: Bile acid receptor (Homo sapiens) (UniProt Q96RI1); assay: qHTS assay to identify small molecule antagonists of the farnesoid-X-receptor (FXR) signaling pathway (AID 743217; active = well fitted inhibition curve with a large enough effect in the signal ratio in the repeat runs, not every such curve was filed as active; the % refers to the signal ratio)
# Method in brief: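 Cells carrying a UAS-driven beta-lactamase reporter (GeneBLAzer FXR-UAS-bla HEK 293T) were plated and rested 5 h at 37 °C. Compounds in DMSO were added alongside chenodeoxycholic acid agonist at 50 uM final and left 16 h at 37 °C before FRET substrate readout.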
# [18] = biological target: Bile acid receptor (Homo sapiens) (UniProt Q96RI1); assay: qHTS assay to identify small molecule agonists of the farnesoid-X-receptor (FXR) signaling pathway (AID 743220; active = well fitted activation curve with a large enough effect in the signal ratio in the repeat runs, not every such curve was filed as active; the % refers to the signal ratio)
# Method in brief: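 FXR-UAS-bla HEK 293T cells carrying a UAS-driven beta-lactamase reporter were plated for 5 h at 37C/5% CO2, then exposed to DMSO-dissolved Tox21 10K compounds for 16 h at 37C. A LiveBLAzer B/G FRET substrate was loaded for 2 h at room temperature before fluorescence reading.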
# [19] = qHTS assay to identify small molecule that activate the aryl hydrocarbon receptor (AhR) signaling pathway - cell viability counter screen (AID 743086); also: nearly all actives have a fitted effect of over 45% in size; also: potency is read from the fitted curve at half-maximal effect
# Method in brief: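 HepG2-AhR-luc (HG2L7.5c1) cells, 4000/well, treated 24 h at 37 C with compound; viability measured as CellTiter-Fluor fluorescence after 30 min in the same wells as the luciferase read.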
# [20] = qHTS assay for small molecule activators of the heat shock response signaling pathway (AID 743210; active = well fitted activation curve with a large enough effect in the signal ratio in the repeat runs, with a control signal flat, not every such curve was filed as active; the % refers to the signal ratio;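 also: HeLa cells with beta-lactamase reporter driven by heat shock elements; series mostly up to about 63 µM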)
# Method in brief: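 Following overnight attachment, HSE-bla HeLa cells received test compounds for 5 h at 37 C; beta-lactamase activity was then detected via FRET substrate fluorescence.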
# Sequence of Peroxisome proliferator-activated receptor gamma (Homo sapiens) (P37231 whole entry, looked up): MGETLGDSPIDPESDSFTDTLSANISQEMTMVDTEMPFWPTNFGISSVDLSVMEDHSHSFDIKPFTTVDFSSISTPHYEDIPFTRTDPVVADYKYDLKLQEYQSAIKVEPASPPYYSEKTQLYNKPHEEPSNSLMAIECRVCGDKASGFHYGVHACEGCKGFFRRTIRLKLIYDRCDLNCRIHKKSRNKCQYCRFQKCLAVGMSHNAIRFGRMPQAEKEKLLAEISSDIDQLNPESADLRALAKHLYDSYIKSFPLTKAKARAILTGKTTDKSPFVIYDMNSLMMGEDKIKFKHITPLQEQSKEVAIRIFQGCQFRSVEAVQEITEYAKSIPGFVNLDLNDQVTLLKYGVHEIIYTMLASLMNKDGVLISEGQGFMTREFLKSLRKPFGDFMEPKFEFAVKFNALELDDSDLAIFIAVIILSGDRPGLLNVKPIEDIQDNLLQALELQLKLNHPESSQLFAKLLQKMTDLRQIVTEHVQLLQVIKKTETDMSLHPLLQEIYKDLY
# Sequence of Bile acid receptor (Homo sapiens) (Q96RI1 whole entry, looked up): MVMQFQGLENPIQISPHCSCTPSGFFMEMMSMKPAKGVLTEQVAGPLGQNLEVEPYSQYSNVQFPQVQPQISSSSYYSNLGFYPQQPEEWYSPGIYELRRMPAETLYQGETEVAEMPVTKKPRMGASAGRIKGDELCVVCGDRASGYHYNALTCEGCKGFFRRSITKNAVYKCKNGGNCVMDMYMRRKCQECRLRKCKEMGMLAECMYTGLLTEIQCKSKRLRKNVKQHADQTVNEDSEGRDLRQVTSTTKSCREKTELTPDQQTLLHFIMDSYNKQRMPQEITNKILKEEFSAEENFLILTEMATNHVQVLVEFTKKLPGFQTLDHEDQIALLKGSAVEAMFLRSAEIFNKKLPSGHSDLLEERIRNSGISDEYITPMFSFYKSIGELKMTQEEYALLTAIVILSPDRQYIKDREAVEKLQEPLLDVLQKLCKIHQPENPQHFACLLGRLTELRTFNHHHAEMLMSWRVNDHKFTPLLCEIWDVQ
# Sequence of Vitamin D3 receptor (Homo sapiens) (P11473 whole entry, looked up): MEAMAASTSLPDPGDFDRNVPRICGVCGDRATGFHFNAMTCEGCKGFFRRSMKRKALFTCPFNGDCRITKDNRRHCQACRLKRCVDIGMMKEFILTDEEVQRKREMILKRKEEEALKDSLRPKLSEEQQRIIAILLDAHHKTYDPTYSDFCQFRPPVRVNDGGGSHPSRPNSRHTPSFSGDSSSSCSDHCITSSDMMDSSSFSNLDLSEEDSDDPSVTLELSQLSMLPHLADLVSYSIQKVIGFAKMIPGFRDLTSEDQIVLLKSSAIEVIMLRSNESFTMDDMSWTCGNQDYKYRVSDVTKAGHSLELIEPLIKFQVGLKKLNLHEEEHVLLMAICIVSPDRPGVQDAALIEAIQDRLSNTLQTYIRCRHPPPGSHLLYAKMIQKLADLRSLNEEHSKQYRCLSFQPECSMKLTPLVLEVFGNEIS
# Sequence of Aryl hydrocarbon receptor (Homo sapiens) (P35869 whole entry, looked up): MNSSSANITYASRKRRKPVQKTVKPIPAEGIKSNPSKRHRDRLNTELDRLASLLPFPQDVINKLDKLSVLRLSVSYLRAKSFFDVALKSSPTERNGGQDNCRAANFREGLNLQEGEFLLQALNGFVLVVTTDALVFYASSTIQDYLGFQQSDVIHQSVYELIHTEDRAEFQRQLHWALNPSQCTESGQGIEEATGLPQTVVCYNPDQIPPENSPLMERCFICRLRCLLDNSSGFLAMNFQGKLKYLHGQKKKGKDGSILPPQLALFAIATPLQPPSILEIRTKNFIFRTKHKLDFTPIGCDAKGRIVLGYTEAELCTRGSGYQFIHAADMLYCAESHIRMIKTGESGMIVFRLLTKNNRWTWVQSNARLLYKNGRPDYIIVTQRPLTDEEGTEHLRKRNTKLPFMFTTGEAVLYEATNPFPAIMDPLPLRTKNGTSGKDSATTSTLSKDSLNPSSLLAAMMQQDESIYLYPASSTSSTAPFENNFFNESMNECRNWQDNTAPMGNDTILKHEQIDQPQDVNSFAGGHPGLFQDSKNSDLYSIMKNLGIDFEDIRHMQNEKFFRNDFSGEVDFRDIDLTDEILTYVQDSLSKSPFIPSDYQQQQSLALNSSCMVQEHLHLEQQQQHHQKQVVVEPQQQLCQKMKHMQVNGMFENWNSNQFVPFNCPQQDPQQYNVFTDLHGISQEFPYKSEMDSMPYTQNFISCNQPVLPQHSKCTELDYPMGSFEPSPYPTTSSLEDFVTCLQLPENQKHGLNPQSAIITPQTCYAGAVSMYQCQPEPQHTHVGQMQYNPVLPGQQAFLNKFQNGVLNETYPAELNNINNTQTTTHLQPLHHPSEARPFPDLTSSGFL
# Sequence of Peroxisome proliferator-activated receptor delta (Homo sapiens) (Q03181 whole entry, looked up): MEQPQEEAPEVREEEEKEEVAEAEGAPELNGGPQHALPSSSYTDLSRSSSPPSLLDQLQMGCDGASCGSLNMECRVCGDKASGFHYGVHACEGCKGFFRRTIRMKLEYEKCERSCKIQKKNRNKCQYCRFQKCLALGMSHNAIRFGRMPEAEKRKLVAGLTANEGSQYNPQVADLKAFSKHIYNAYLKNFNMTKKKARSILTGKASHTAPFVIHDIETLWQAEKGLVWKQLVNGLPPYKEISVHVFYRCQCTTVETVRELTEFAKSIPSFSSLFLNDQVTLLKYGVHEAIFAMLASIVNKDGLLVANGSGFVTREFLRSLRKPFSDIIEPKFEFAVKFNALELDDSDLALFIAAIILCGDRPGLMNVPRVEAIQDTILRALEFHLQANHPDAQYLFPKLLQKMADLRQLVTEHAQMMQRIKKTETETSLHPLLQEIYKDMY
SMILES,Potency [1],Potency [2],Potency [3],Potency [4],Potency [5],Potency [6],Potency [7],Potency [8],Potency [9],Potency [10],Potency [11],Potency [12],Potency [13],Potency [14],Potency [15],Potency [16],Potency [17],Potency [18],Potency [19],Potency [20]
O=C1CCCCCCCCCCOCCCCO1,inactive,inactive,inactive,inactive,inactive,inactive,inactive,inactive,inactive,inactive,inactive,inactive,inactive,inactive,inactive,inactive,–,–,–,–
Cc1ccccc1S,inactive,inactive,–,inactive,inactive,–,inactive,–,inactive,inactive,inactive,inactive,inactive,inactive,inactive,inactive,inactive,inactive,–,–
Oc1cccc(O)c1O,inactive,–,inactive,inactive,–,inactive,inactive,–,inactive,–,–,inactive,inactive,inactive,inactive,inactive,–,–,inactive,inactive
Cc1[nH]cnc1CN1CCc2c(c3ccccc3n2C)C1=O,inactive,–,inactive,–,inactive,inactive,inactive,inactive,inactive,–,inactive,–,inactive,inactive,inactive,inactive,–,–,inactive,inactive
O=C1NC(=O)c2cc([N+](=O)[O-])ccc21,–,inactive,inactive,–,inactive,–,inactive,inactive,inactive,inactive,inactive,inactive,inactive,inactive,–,–,–,–,inactive,inactive
CCOc1ccc(Cc2nccc3cc(OCC)c(OCC)cc23)cc1OCC,inactive,–,–,–,inactive,–,inactive,inactive,–,inactive,inactive,–,–,inactive,inactive,–,–,–,inactive,inactive
O=C=Nc1cccc(C(F)(F)F)c1,inactive,–,inactive,–,–,–,–,inactive,–,inactive,–,inactive,–,–,–,–,–,–,–,inactive
CC(=O)Nc1cc(S(=O)(=O)O)cc2cc(S(=O)(=O)O)c(N=Nc3ccccc3)c(O)c12,24.3 µM (active),–,inactive,–,–,inactive,inactive,–,inactive,inactive,inactive,inactive,inactive,inactive,inactive,inactive,–,–,–,inactive
CC(=O)OCCN(CCOC(C)=O)c1ccc(N=Nc2ccc([N+](=O)[O-])cc2C#N)cc1,27.3 µM (active),–,inactive,inactive,–,–,–,inactive,–,–,inactive,–,inactive,inactive,inactive,–,–,–,–,inactive
Cc1cc(O)ccc1O,–,61.8 µM (active),–,–,inactive,–,inactive,inactive,inactive,inactive,inactive,inactive,–,inactive,inactive,inactive,inactive,inactive,inactive,inactive
CCCC(=O)C(=O)O,–,inactive,–,–,inactive,–,inactive,inactive,inactive,inactive,inactive,inactive,–,inactive,–,–,–,–,inactive,inactive
CCC(C)COC(C)=O (stereo unspecified),inactive,–,–,–,inactive,inactive,inactive,–,inactive,inactive,inactive,inactive,inactive,inactive,–,–,inactive,inactive,inactive,–
O=C1c2ccccc2C(=O)C1c1nc2ccccc2c(Br)c1O,–,9.69 µM (active),inactive,inactive,inactive,1.54 µM (active),inactive,–,–,inactive,inactive,inactive,inactive,inactive,inactive,inactive,–,–,inactive,inactive
Oc1cc2c(cc1O)[C@H]1c3ccc(O)c(O)c3OC[C@@]1(O)C2,24.6 µM (active),–,inactive,–,–,–,–,inactive,inactive,inactive,inactive,–,–,inactive,–,–,–,–,27.6 µM (active),–
O=C(OCC(O)CO)c1ccccc1Nc1ccnc2cc(Cl)ccc12 (stereo unspecified),inactive,–,inactive,–,inactive,11.9 µM (active),inactive,–,33.5 µM (active),–,26.6 µM (active),–,–,–,–,–,–,–,inactive,–
Cc1cc(C)c(N)cc1C,inactive,–,inactive,–,inactive,inactive,inactive,inactive,inactive,inactive,inactive,inactive,inactive,inactive,inactive,inactive,inactive,inactive,inactive,inactive
CCOC(C)=O,inactive,–,–,inactive,–,inactive,inactive,inactive,inactive,inactive,–,inactive,inactive,inactive,inactive,inactive,–,–,inactive,inactive
O=c1cc(-c2ccccc2)oc2ccc3ccccc3c12,inactive,–,–,inactive,19.5 µM (active),–,–,24.5 µM (active),17.4 µM (active),–,13.8 µM (active),inactive,–,19.5 µM (active),inactive,–,–,–,inactive,–
CC(=O)OCC(=O)NCCCOc1cccc(CN2CCCCC2)c1,inactive,–,inactive,–,inactive,inactive,inactive,inactive,inactive,inactive,–,–,–,inactive,inactive,inactive,inactive,inactive,inactive,inactive
